Results filed as inconclusive are left out. Active and inactive are the calls of the source. Unless noted, the rule behind the calls is not given here.

From PubChem BioAssay (NCATS) come the findings set out here.

Test [1] can be described thus: qHTS profiling of the MIPE4 collection as inhibitors of Plasmodium falciparum (3D7) proliferation (AID 743344).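 Note: scaled between DMSO vehicle wells and 0.29 µM artemisinin as full inhibition.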 Particulars: P. falciparum 3D7 in erythrocytes, SYBR Green DNA fluorescence, 72 h; at 28.5 µM unless noted. The procedure, abridged:
(§1)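 Erythrocytes infected with P. falciparum (0.3% parasitemia, 2.5% hematocrit) incubated with compounds 72 h at 37 C, 5% CO2. Lysis with saponin/Triton buffer containing SYBR Green I, overnight at room temperature in the dark; DNA fluorescence (485/535 nm) normalised to 0.29 uM artemisinin and DMSO.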

Test [2] can be described thus: qHTS profiling of the MIPE4 collection as inhibitors of Plasmodium falciparum (DD2) proliferation (AID 743345). Particulars: P. falciparum Dd2 in erythrocytes, SYBR Green DNA, 72 h; at 28.5 µM unless noted. The procedure, abridged: as §1
Test [3] in a line: qHTS profiling of the MIPE4 collection as inhibitors of Plasmodium falciparum (DD2) proliferation (Rep 2) (AID 743346). The following applies: P. falciparum Dd2 in erythrocytes, SYBR Green DNA, 72 h; at 28.5 µM unless noted. In outline: as §1
On the technique in general: Quantitative high-throughput screening tests each substance at several concentrations.

A short description of test [4]: High-throughput drug toxicity screening in the BPDCN cell line Gen2.2 (AID 1224824).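 Note: cells exposed to compounds for 48 h before reading.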 Particulars: Gen2.2 BPDCN cells; at 45.8 µM (top of the series) unless noted. In outline:
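Seed 500 exponentially growing Gen2.2 cells/well; add compounds by pin tool; incubate 48 h, 37 °C, 5% CO2; add CellTiter-Glo, 15 min RT; read luminescence. % activity vs DMSO (100%) and bortezomib (0%).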

A short description of test [5]: High-throughput drug toxicity screening in the BPDCN cell line Cal-1 (AID 1224825). Particulars: Cal-1 BPDCN cell viability, qHTS; at 45.8 µM (top of the series) unless noted. The procedure, abridged: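 Exponentially growing Cal-1 cells, 500 per well in phenol red-free RPMI with 10% FBS, were exposed to compounds for 48 h at 37 °C, 5% CO2. Viability was read by CellTiter-Glo luminescence and normalised to DMSO (100%) and 9.2 uM bortezomib (0%).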

Test [6] can be described thus: qHTS assay for measurement of the activity of small molecule inhibitors on Zika virus induced Caspase-3 activity in human iPSC derived neural progenitor cells (hNPCs) (AID 1224857; active = well fitted inhibition curve with a large enough effect; note: % of control where 0% means no effect; nearly all actives have a fitted effect of over 65% in size). In outline:
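Caspase-3/7 induction by a 6-hour ZIKV infection was quantified with a luminescent Caspase-Glo 3/7 reagent incubated 30 minutes at room temperature. Compounds were preincubated with hNPCs for 1 hour; inhibition was calculated against uninfected and infected control wells.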

A short description of test [7]: qHTS assay for measurement of the activity of small molecule inhibitors on Zika virus induced Caspase-3 activity in human astrocytoma cells (AID 1224859; active = well fitted inhibition curve with a large enough effect;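 note: plate controls were ZIKV-infected untreated cells for no effect and uninfected cells for full effect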). The procedure, abridged:
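In SNB-19 cells plated at 250 cells/well and grown 16-20 h, compounds were applied 1 h before ZIKV (2 FFU/cell). Six hours later caspase-3/7 luminescence was recorded.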

Test [8] can be described thus: qHTS Screen of the MIPE 4.0 Collection Against Ewings Sarcoma (RDES) (AID 1259252; active = well fitted inhibition curve with a large enough effect; note: nearly all actives have a fitted effect of over 35% in size; note: potency is the fitted concentration of half-maximal effect). In outline: (§2)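 Compound titrations go onto adherent log-phase cells 4 h after seeding, incubate 48 h at 37C, then CellTiter-Glo luminescence reports viability relative to DMSO and cell-free controls.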
Test [9] is described as follows: qHTS Screen of the MIPE 4.0 Collection Against Ewings Sarcoma (TC32) (AID 1259256; active = well fitted inhibition curve with a large enough effect; note: potency is the fitted concentration of half-maximal effect; nearly all actives have a fitted effect of over 45% in size). In outline: as §2
Test [10] can be described thus: qHTS profiling of the MIPE4 collection as inhibitors of Plasmodium falciparum (HB3) proliferation (AID 743347).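 Note: plate controls were DMSO vehicle wells for no effect and artemisinin wells for full effect.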 Particulars: P. falciparum HB3 in erythrocytes, SYBR Green DNA, 72 h; at 28.5 µM unless noted. In outline:
as §1

Test [11] can be described thus: qHTS Screen of the MIPE 4.0 Collection Against Ewings Sarcoma (EW8) (AID 1259255; active = well fitted inhibition curve with a large enough effect; note: nearly all actives have a fitted effect of over 35% in size; note: potency is the fitted concentration of half-maximal effect;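 for viability: 100% = DMSO-treated cells and 0% = medium-only wells without cells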). In outline: as §2

In the case of `Nc1ncnc2c1c(-c1cccc(OCc3ccccc3)c1)cn2C1CC(CN2CCC2)C1` (stereo unspecified), the parasite growth, % of DMSO control in test [1] came to 31.5%. In addition, the parasite growth remaining, % of DMSO control (lower = more inhibition) in test [2] is 30.5%. The parasite growth, % of control (lower = inhibition) in test [3] stood at 21.6%. For the same molecule, in [4], the cell viability, % of control (lower = more cytotoxic) is 26.4%. Also, in [5], the viability (% of control) is 44.4%. For the same molecule, the Potency result in test [6] and in test [7] was “inactive” throughout. Further, the Potency in test [8] was 20.9 µM (active); in test [9], 4.69 µM (active).

In [1], `CC1(C)OC2CC3C4CC(F)C5=CC(=O)C=CC5(C)C4C(O)CC3(C)[C@]2(C(=O)CO)O1` (stereo partly specified) showed a parasite growth, % of DMSO control of 52.8%. Further, the parasite growth remaining, % of DMSO control (lower = more inhibition) in test [2] worked out at 89.8%. Also, in test [3], the parasite growth, % of control (lower = inhibition) was 7.06%. The growth, % of control in [10] is 47.9%. Also, in test [4], the cell viability, % of control (lower = more cytotoxic) is 77.5%. In addition, the viability (% of control) in test [5] was 52%. Further, the Potency result in [6], in [7], in [8] and in [11] was “inactive” throughout.

In turn, `CN(C)CCOc1cc(-c2cn[nH]c2)ccc1NC(=O)C1COc2ccccc2O1` (stereo unspecified) showed a parasite growth, % of DMSO control in [1] of 29.9%. For the same molecule, the parasite growth remaining, % of DMSO control (lower = more inhibition) in [2] came to 61.4%. In [3], this molecule displayed a parasite growth, % of control (lower = inhibition) of 32.4%. Besides, in [4], the cell viability, % of control (lower = more cytotoxic) came to 73.4%. In addition, the viability (% of control) in test [5] turned out to be 34.9%. The Potency entry in [6] and in test [7] was “inactive” each time. Moreover, the Potency was 14.8 µM (active) in test [8] and 11.8 µM (active) in [9].

Molecule `COc1cc(N2CCN(C)CC2)ccc1Nc1nc(N)c(C(=O)c2c(Cl)cccc2Cl)s1` yielded a parasite growth, % of DMSO control in test [1] of 20.2%. In test [2], the parasite growth remaining, % of DMSO control (lower = more inhibition) was found to be 8.77%. Further, the growth, % of control in test [10] was 21.1%. Besides, the cell viability, % of control (lower = more cytotoxic) in test [4] came out at 72.5%. Further, the viability (% of control) in [5] is 49.7%. Besides, the Potency result in [6] and in test [7] was “inactive” each time. The figures for the Potency in test [8] and in test [11] were 13.2 µM (active) and 16.6 µM (active), respectively.

Consider `CCCCCOC(=O)Nc1nc(=O)n([C@@H]2O[C@H](C)[C@@H](O)C2O)cc1F` (stereo partly specified), for which, in test [1], the parasite growth, % of DMSO control came to 253%. In addition, in [2], the parasite growth remaining, % of DMSO control (lower = more inhibition) is 102%. Moreover, the parasite growth, % of control (lower = inhibition) in test [3] came out at 83.9%. The molecule further yielded a growth, % of control in test [10] of 171%. The cell viability, % of control (lower = more cytotoxic) in test [4] is 124%. The viability (% of control) in test [5] turned out to be 102%. The Potency result in [6], in test [7] and in test [8] was “inactive” in each case. In test [9], the Potency is 20.9 µM (active).

On to `C[C@H]1O[C@@H](n2cc(F)c(=O)[nH]c2=O)[C@H](O)[C@H]1O`, for which the parasite growth, % of DMSO control in [1] is 22.6%. Also, the parasite growth, % of control (lower = inhibition) in test [3] is 7.59%. Also, the growth, % of control in test [10] is 53%. The cell viability, % of control (lower = more cytotoxic) in [4] stood at 170%. Further, the viability (% of control) in test [5] amounted to 28.4%. The Potency entry in test [6] and in [7] was “inactive” each time. For the same molecule, the figures for the Potency in test [8] and in test [9] were 18.7 µM (active) and 9.35 µM (active), respectively.
